Drawing on PubChem BioAssay AID2158 (National Center for Advancing Translational Sciences (NCATS), 2009), this text covers Potency and activity change, negative = inhibition for 15 molecules.

Several values for one entry are separate records, joined by “and”; a condition that tells them apart may be missing. Equal values may be shown once. Records with an inconclusive call do not appear. Unmarked numbers belong to inactive results. Activity calls are given as the source filed them. Calls follow the shape of the dose curve; as a rule, active = well fitted inhibition curve with a large enough effect; inconclusive = small, poorly fitted or top-dose-only effect; inactive = no such curve, though single readings can be large or run the other way.
Potency is read from the fitted curve at half-maximal effect.

In this assay the target is Cruzipain (Trypanosoma cruzi) (UniProt P25779). Kind of assay: Confirmation qHTS Assay for Inhibitors of Cruzain. Also: nearly all actives have a fitted effect of over 40% in size.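 As to activity change, negative = inhibition: plate controls were uninhibited enzyme control for no effect and buffer wells lacking enzyme for full effect.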 The conditions noted are these: purified cruzain, Z-FR-AMC fluorescence, 0.01% Triton. The gist of the method: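 Purified cruzain, 1.5 nM, pre-incubated 15 min at room temperature with compound in 100 mM sodium acetate pH 5.5, 5 mM DTT, 0.01% Triton X-100. Then 2 uM Z-FR-AMC added; AMC fluorescence (ex 360/em 450 nm) increase over 60 s gave reaction progress.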
Sequence of Cruzipain (Trypanosoma cruzi) (P25779 123-467 limits assumed): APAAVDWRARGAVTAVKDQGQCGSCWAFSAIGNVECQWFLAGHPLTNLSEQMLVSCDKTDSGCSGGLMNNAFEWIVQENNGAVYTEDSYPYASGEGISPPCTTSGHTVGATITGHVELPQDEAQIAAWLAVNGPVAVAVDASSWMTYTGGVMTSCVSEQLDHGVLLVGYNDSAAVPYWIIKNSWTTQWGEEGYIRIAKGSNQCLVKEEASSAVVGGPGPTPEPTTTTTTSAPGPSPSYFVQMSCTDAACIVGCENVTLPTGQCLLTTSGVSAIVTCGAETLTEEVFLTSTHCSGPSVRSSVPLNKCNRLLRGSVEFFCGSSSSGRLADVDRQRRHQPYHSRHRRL
Regarding `N#Cc1nc(N2CCCC2)nc(N(c2ccccc2)c2ccccc2)n1`, the Potency was 1 µM (active).

On to `CCc1ccc(OCCCn2c(CCNC(=O)C3CCCCC3)nc3ccccc32)cc1`, for which the Potency is 1.41 µM (active). On the same count and under the same terms, in the case of `O=C(NCCc1nc2ccccc2n1CCCOc1ccc2ccccc2c1)C1CCCCC1` it was 1.12 µM (active). In the case of `COc1ccccc1-c1nn2c(-c3cc(-c4ccccc4)n[nH]3)nnc2s1`, the activity change, negative = inhibition is -18.8%. Consider `Cc1ccc(OCCCn2c(CCCNC(=O)C3CCCCC3)nc3ccccc32)cc1`, for which the activity change, negative = inhibition was -20.3%. In the case of `Cc1ccccc1OCCCn1c(CCNC(=O)C2CCCCC2)nc2ccccc21`, the Potency is 1 µM (active). On the same count and under the same terms, the same measure for `Cc1cccc(OCCCn2c(CCNC(=O)C3CCCCC3)nc3ccccc32)c1`: 794 nM (active) and 708 nM (active). Take `COc1ccc(-c2nnc(NC(=O)c3ccc(S(=O)(=O)N4CCCc5ccccc54)cc3)o2)cc1`: the activity change, negative = inhibition was -17.1%.

In the case of `CCc1ccc(NC(=O)Cn2c(SCc3ccc(C)cc3)nc3ccncc32)cc1`, the activity change, negative = inhibition is -7.51%. For the molecule `O=C(NCc1nnc(-c2nc3ccccc3[nH]2)o1)C1CCCCC1`, the activity change, negative = inhibition was -3.39%. Regarding `N#Cc1nc(N2CCCCC2)nc(N2CCOCC2)n1`, the Potency was 2.82 µM (active). Still for that read-out and setting: the same measure for `CCOC(=O)C(C(=O)OCC)N(C#N)c1nc(SC)nc(N(C)C)n1`: 5.01 µM (active).

Consider `CN(C)c1nc(C#N)nc(N2CCOCC2)n1`, for which the Potency is 10 µM (active) and 8.91 µM (active). Same read-out and setting: the same measure for `O=C(CNC(=O)c1cccc2ccccc12)OC(C(=O)Nc1cc(C(F)(F)F)ccc1Cl)c1ccccc1` (stereo not given): 12.6 µM (active); for `CC(C)(C)c1ccccc1Nc1nc(C#N)nc(NC2CCCC2)n1`: 2 µM (active).
